High-throughput results: PubChem BioAssay, several laboratories
Only some compounds are listed: those with a hit (about 32% of all), similar ones and a draw of the others.
CYP2C19 act – increases human CYP2C19 enzyme activity; P33261; recombinant CYP2C19, luciferin-H EGE luminescence; hits give high values; 0 = fully inhibited enzyme, 1 = untreated enzyme; activation factor at 5 µM; 96,000 tested, under 10 active; AID 1025;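 active = activation factor of at least 2 at 5 µM in the primary screen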;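 also: 0 = wells with 2.5 mM tranylcypromine and 1 = vehicle-only wells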
PostGolgi ctrl – yeast control strain growth, post-Golgi counter-screen; hit rate 5% among 98,000; AID 738; efflux-deficient yeast background strain, growth absorbance A615, 16 h; inhibition, % at 10 µM
CYP2C9 act – CYP2C9 (human) activation; hit rate 1.4% among 96,000; activation factor at 5 µM; recombinant CYP2C9, luciferin-H conversion, luminescence; hits give high values; factor 1 = untreated enzyme, 0 = blocked; P11712; AID 1024;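 active = activation factor of 2 or more for CYP2C9 at a 5 µM dose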;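 also: 0 = sulfaphenazole-blocked wells and 1 = vehicle-only wells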
Target sequence (P11712 whole entry, looked up): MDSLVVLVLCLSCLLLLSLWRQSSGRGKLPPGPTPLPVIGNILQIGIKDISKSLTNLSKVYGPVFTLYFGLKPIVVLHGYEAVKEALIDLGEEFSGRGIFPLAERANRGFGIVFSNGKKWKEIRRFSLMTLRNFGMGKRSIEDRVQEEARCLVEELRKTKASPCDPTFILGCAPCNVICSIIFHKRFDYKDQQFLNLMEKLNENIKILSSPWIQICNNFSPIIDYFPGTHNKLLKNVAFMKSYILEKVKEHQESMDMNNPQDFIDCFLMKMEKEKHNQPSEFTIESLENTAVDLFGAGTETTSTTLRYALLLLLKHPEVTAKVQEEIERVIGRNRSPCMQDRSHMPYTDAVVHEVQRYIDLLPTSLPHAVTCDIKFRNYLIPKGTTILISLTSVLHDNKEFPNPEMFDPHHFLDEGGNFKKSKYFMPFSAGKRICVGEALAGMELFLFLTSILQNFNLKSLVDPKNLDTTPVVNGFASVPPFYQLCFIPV
CYP2C19 inhib – inhibitors of human CYP2C19; CYP2C19 Supersomes, luciferin-H EGE luminescence, 30 min; P33261; inhibition, % at 5 µM; hit rate 21% among 96,000; AID 778;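 active = CYP2C19 inhibition above a set limit at 5 µM in the primary screen, cut at about 50% in these data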;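 also: plate controls were negative control wells for no effect and 2.5 mM tranylcypromine positive control for full effect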
CYP2C9 inh – inhibitors of human CYP2C9. CYP2C9 Supersomes, luciferin-H conversion, luminescence. hit rate 20% among 96,000. inhibition, % at 5 µM;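 active = blocking of liver enzyme CYP2C9 beyond about 50% at 5 µM, limit read from the data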
PostGolgi yeast – growth inhibition of a yeast mutant, post-Golgi transport screen; post-Golgi transport phenotypic cell assay; inhibition, % at 10 µM; hit rate 0.9% among 98,000;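 also: yeast cells grown in 1536-well plates; yeast grown about 18 h at 30C before absorbance read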
Active calls of the source: *; nt = not tested or not shown. Rule as the data show it, unless noted: active = inhibition above about 30%; inactive = the rest.

SMILES	CYP2C19 act	PostGolgi ctrl	CYP2C9 act	CYP2C19 inhib	CYP2C9 inh	PostGolgi yeast
Cc1cc(C)nc(NC(=O)c2c(-c3c(Cl)cccc3Cl)noc2C)n1	1	28.7	0.8	0.2	15.1	5.3
O=C(NCc1ccc(Cl)cc1)C1CCCN(S(=O)(=O)c2cnc[nH]2)C1 (configuration not stated)	0	-0.9	0	99.4*	96.4*	-6.2
O=C(NCc1ccccn1)c1cc(-n2cnnc2)ccc1Cl	0.9	-2.3	1	10.5	2.7	0.0
CC(C)C[C@H](NC(=O)OC(C)(C)C)c1nnc(SCc2cccc(F)c2)o1	0.7	3.2	0.9	34.6	8.0	-11.5
Cc1ccc(S(=O)(=O)N2CCC(C(=O)NCCCOC(C)C)CC2)cc1	1	8.1	1.3	-0.2	-25.1	-2.8
O=C(N/N=C/c1ccc([N+](=O)[O-])o1)c1cc(-c2ccncc2)nc2ccccc12	0.5	16.1	0.1	53.3*	90.0*	-15.8
COC(=O)C(C)Sc1nnc(Cc2cc(=O)[nH]c(=O)[nH]2)n1-c1ccc(OC)cc1 (configuration not stated)	1	12.2	0.9	0.7	8.9	-6.2
Cc1cc2cc(C(c3nnnn3C3CCCC3)N(Cc3cccnc3)Cc3ccco3)c(=O)[nH]c2cc1C (configuration not stated)	0.4	7.8	0.4	60.4*	60.1*	-5.3
O=S(=O)(Nc1ccc(F)cc1)N1CCCCCC1	0	3.9	0.3	98.8*	67.0*	-12.1
O=C(NCc1ccccc1)c1ccc(S(=O)(=O)N2CCCC2)cc1	1	14.3	0.7	4.4	30.1	15.6
CCOC(=O)CC(=O)CSc1nc2c(sc(=S)n2-c2ccccc2)c(=O)[nH]1	1	25.2	0.3	3.7	65.8*	-0.8
O=C(Cc1cccs1)NCc1ccc2c(c1)OCO2	0.1	1.2	0.6	91.7*	37.7	-1.7
Cc1ccc(O)c(C(=O)c2cc(C#N)c(=O)n(CC3CCCO3)c2)c1 (configuration not stated)	0.3	23.9	0.5	66.0*	46.6	4.4
CC(C)CC(=O)NN(C)c1nc(-c2ccccc2)nnc1C(F)(F)F	0.2	-1.8	0.7	78.0*	26.4	-3.2
CCOC(=O)c1cn(CC(=O)Nc2cccc(Cl)c2C)nn1	0.9	-0.4	0.7	13.3	31.5	-25.2
CSCC[C@H](NC(=O)OC(C)(C)C)c1nnc(SCC(=O)N(C)C)o1	1	12.4	1.1	3.2	-8.1	2.6
O=C(CN1C(=O)CSc2ccccc21)NC1CCCC1	0.8	8.9	2.3*	15.1	-126.9	0.5
FC(F)(F)COc1nc(OCC(F)(F)F)nc(N2CCN(c3ccccc3)CC2)n1	1	-5.9	0.7	1.7	30.3	-7.6
C(/CCc1ccccc1)=N\n1cnnc1	nt	2.4	nt	nt	nt	0.2
O=S(=O)(Nc1nc(-c2sccc2Cl)cs1)c1cc(Cl)ccc1Cl	0.1	35.0*	0	90.4*	99.1*	-2.0
Cc1ccc(-c2noc(C3CCCN(C(=O)c4ccc(F)cc4F)C3)n2)cc1 (configuration not stated)	0.8	10.6	0.6	22.3	39.4	-2.0
O=C(c1ccccc1Cl)N1CCCC(c2nc3c(nnn3Cc3ccccc3)c(=O)[nH]2)C1 (configuration not stated)	0.9	4.0	0.2	11.9	84.1*	13.4
Cc1c(NC(=O)C(C)N2CC(C)OC(C)C2)c(=O)n(-c2ccccc2)n1C (configuration not stated)	1.1	6.2	1.1	-8.2	-7.9	-0.5
O=S(=O)(c1cccs1)N1CCN(CC(O)COC2CCCc3ccccc32)CC1 (configuration not stated)	0.7	11.9	0.4	34.0	62.0*	9.1
CC(C)COc1ccc(C(=O)NCc2ccco2)cc1	0.8	5.3	0.8	18.0	21.6	-2.6
SMILES	CYP2C19 act	PostGolgi ctrl	CYP2C9 act	CYP2C19 inhib	CYP2C9 inh	PostGolgi yeast
COc1ccc(NS(=O)(=O)c2ccc(C)c(C(=O)O)c2)cc1	1	6.5	0.9	-4.5	8.9	0.2
COC(=O)[C@H](CCSC)NC(=O)NCc1ccc(S(N)(=O)=O)cc1	1	5.8	0.9	2.6	10.3	4.7
COc1ccc(S(=O)(=O)N(CC(=O)N2CCCC2)Cc2ccccc2)cc1	0.6	9.2	0.8	42.3	22.7	-0.5
Cc1ccc(S(=O)(=O)NCCSc2nnnn2-c2cc(C)ccc2C)cc1	0.4	16.6	1.4	61.2*	-35.0	-2.6
C=CCSC(=C(C#N)C#N)c1cc2c([nH]1)CCCC2	0.6	24.4	0.4	41.5	63.1*	4.8
Oc1ccccc1-c1cc(-c2ccco2)[nH]n1	0.6	30.4*	0.5	38.2	51.3*	1.0
Cc1ccc(S(=O)(=O)N(C)CCCC(=O)N2CCOCC2)cc1	0.8	-2.5	1.1	16.5	-8.4	-11.2
CCOC(=O)c1ccc(NC(=O)CCc2nc(-c3ccc(C)cc3)no2)cc1	0.3	4.8	0.1	70.1*	94.2*	2.8
Cc1cccc(-n2nc3c(c2NC(=O)c2ccc(Br)o2)CSC3)c1	1	6.0	0.2	-4.0	83.5*	2.4
c1ccc(CCc2nn3c(Cc4ccccc4)nnc3s2)cc1	0.2	18.9	0.3	80.4*	72.8*	-1.5
O=c1[nH]c(SCc2nc3c(cnn3-c3ccccc3)c(=O)[nH]2)nc2ccccc12	0.6	16.7	0.6	41.1	43.8	-4.8
COC(=O)c1ccc(OCCN2C3=NCCN3c3ccccc32)cc1	0.8	-0.8	1	18.5	-3.4	-19.6
N#Cc1c(N)nc(SCC(=O)NC2CCCCC2)c(C#N)c1-c1ccc(Cl)cc1	1.1	10.3	1.1	-5.0	-10.1	-1.3
CCOCCn1c(CN2CCOCC2)nc2c1c(=O)[nH]c(=O)n2C	nt	24.5	nt	nt	nt	4.9
Oc1ccc(Br)cc1-c1cc(-c2ccco2)[nH]n1	0.8	79.3*	0.8	15.2	23.2	1.2
CCOC(=O)N1CCN(C(=O)C2CCN(Cc3nc(-c4ccccc4C)oc3C)CC2)CC1	0.7	1.8	1	27.6	-2.9	4.7
CC(=O)N(c1ccccc1)c1c(F)c(F)c(F)c(F)c1F	0.8	7.6	0.9	18.1	7.0	-3.5
CC(=O)NC(C)C12CC3CC(CC(CC(=O)O)(C3)C1)C2 (configuration not stated)	1.2	0.1	1.2	-15.2	-16.6	-5.1
O=C(NCc1cccnc1)c1noc2c1CCCC2	0.3	-7.5	1.1	66.8*	-7.5	2.5
O=C(Nc1cccc(C(F)(F)F)c1)c1cccnc1N1CCN(c2ccccc2)CC1	0.4	13.4	0.5	57.5*	49.4	-3.7
C=CCN(CC=C)c1nc2ccccc2nc1C(C#N)C(=O)OC(C)C (configuration not stated)	nt	21.3	nt	nt	nt	0.8
CCCSc1cc(N2CCOCC2)nc(-c2ccccc2Cl)n1	0.9	16.8	0.4	9.0	57.4*	-6.5
